For assay [1], the system named is Plasmodium falciparum Sir2 (PF13_0152, Sir2A). The assay is described as follows: pfSir2 binders on small-molecule microarrays, primary screen, biochemical, small-molecule microarray, 635 nm fluorescence (AID 1098).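 Note: score merges spot fluorescence intensity with its signal-to-noise ratio.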 As to conditions: small-molecule microarray binding, fluorescence 635 nm; higher = more signal.
Assay [2] can be described thus: small-molecule microarray binders of probe aDKK1, primary screen, biochemical, biotinylated probe, 635/667 nm fluorescence (AID 1099).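 Note: score merges 667nm spot fluorescence with signal to noise across triplicate slides.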 As to conditions: higher = more signal.
Assay [3] can be described thus: small-molecule microarray binders of probe aCHRDL2, primary screen, biochemical, biotinylated probe, 635/667 nm fluorescence (AID 1100). As to conditions: higher = more signal.
Assay [4] can be described thus: splicing luciferase reporter signal modulators, primary screen, spliceosome inhibition project, cell-based, HEK293, splice +/- reporter (AID 1101).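 Note: HEK293 cells carrying a splicing-competent luciferase reporter gene; test concentration not given here.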 As to conditions: luminescence, 24 h, higher = more signal, called active from +8 up or from −8 down.
Assay [5] deals with Fibroblast growth factor 10 (Homo sapiens) (UniProt O15520). Nature of the assay: FGF10 binders on small-molecule microarrays, primary screen, biochemical, small-molecule microarray, 635 nm fluorescence (AID 1102). As to conditions: FGF10 binding, fluorescence 635 nm, higher = more signal.
Sequence of Fibroblast growth factor 10 (Homo sapiens) (O15520 whole entry, looked up): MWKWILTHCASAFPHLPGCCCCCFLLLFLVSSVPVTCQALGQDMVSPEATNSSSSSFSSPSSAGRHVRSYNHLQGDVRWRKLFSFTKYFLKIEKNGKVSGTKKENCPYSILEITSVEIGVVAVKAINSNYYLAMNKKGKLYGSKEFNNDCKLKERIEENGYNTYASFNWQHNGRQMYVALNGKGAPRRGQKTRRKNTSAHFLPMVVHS
In assay [6] the test system is glycogen synthase kinase-3 (GSK3A per assay name; protocol says GSK3B). Nature of the assay: GSK3 binders on small-molecule microarrays, primary screen, biochemical, small-molecule microarray, 635 nm fluorescence, GSK3A (AID 1103). Note: the record names both GSK3A and GSK3B. The following applies: small-molecule microarray binding, fluorescence 635 nm; higher = more signal.
The target of assay [7] is Epidermal growth factor receptor (Homo sapiens) (UniProt P00533). The assay is described as follows: EGFR binders on small-molecule microarrays, primary screen, biochemical, small-molecule microarray, 635 nm fluorescence (AID 1104).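 Note: score merges 667 nm emission intensity with spot signal to noise over triplicate slides.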 As to conditions: EGFR binding, higher = more signal.
Sequence of Epidermal growth factor receptor (Homo sapiens) (P00533 whole entry, looked up): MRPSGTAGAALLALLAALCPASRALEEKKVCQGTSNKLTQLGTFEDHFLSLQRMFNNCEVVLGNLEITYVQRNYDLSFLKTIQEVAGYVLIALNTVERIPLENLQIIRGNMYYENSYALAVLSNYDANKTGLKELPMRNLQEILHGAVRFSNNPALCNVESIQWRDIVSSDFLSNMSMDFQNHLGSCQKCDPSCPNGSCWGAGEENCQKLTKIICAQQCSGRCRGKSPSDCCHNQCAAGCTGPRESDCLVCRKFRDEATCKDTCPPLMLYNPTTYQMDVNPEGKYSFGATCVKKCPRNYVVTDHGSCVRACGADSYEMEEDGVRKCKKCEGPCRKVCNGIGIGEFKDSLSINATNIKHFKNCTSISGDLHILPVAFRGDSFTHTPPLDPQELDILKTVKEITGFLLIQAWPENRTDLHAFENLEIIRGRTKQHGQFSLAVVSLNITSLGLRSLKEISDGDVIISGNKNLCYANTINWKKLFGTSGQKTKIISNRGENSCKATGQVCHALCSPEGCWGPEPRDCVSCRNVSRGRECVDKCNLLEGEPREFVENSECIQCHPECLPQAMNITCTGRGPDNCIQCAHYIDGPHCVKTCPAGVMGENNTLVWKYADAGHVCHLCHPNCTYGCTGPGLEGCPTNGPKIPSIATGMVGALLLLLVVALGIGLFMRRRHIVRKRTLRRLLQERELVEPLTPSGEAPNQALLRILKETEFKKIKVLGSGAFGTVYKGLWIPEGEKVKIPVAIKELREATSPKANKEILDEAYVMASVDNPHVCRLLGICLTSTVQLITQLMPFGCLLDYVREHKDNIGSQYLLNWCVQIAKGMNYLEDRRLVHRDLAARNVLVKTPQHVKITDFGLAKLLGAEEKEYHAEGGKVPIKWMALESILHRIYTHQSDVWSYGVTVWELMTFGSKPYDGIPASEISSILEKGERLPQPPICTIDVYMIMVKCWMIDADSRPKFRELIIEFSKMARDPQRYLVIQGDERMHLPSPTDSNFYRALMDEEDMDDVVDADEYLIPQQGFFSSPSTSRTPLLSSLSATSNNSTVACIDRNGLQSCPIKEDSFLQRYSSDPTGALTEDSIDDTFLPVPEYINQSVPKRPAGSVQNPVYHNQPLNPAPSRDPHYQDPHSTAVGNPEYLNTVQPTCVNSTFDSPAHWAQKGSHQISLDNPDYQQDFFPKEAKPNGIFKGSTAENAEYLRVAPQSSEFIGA
Assay [8] addresses Follistatin-related protein 3 (Homo sapiens) (UniProt O95633). Nature of the assay: FSTL3 binders on small-molecule microarrays, primary screen, biochemical, small-molecule microarray, 635 nm fluorescence (AID 1105).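 Note: score merges emission near 667 nm and signal to noise per printed spot across three slides.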 The following applies: FSTL3 binding, higher = more signal.
Assay [9] deals with Dickkopf-related protein 1 (Homo sapiens) (UniProt O94907). The assay is described as follows: DKK1 binders on small-molecule microarrays, primary screen, biochemical, small-molecule microarray, 635 nm fluorescence scan (AID 1106).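 Note: score merges emission near 667 nm with signal to noise over three replicate slides.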 As to conditions: DKK1 binding, higher = more signal.
Sequence of Dickkopf-related protein 1 (Homo sapiens) (O94907 whole entry, looked up): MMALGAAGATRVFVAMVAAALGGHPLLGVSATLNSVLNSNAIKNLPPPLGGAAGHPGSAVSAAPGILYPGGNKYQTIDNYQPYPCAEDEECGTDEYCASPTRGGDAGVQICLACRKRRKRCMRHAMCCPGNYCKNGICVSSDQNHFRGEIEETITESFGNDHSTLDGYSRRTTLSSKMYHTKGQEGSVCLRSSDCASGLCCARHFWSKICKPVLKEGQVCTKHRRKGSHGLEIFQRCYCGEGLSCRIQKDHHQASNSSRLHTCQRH
Assay [10] concerns Inhibin beta A chain (activin A). Nature of the assay: INHBA (activin A) binders on microarrays, primary screen, biochemical, small-molecule microarray, 635 nm fluorescence scan (AID 1107).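 Note: mouse activin A protein probed at 4.33 µg/mL on printed slides; score merges bound-protein fluorescence near 667 nm with spot signal-to-noise.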 The following applies: small-molecule microarray binding, higher = more signal.
The subject of assay [11] is Human papillomavirus type 1a protein E7 (residues 44-93). The assay is described as follows: HPV1a E7 fragment binders on microarrays, primary screen, biochemical, small-molecule microarray, residues 44-93, 635 nm fluorescence (AID 1108).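 Note: E7 fragment applied at 1 µg/mL in TBST for 1 h at 4 C; score combines spot fluorescence with its signal to noise ratio.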 The following applies: small-molecule microarray binding, fluorescence 635 nm; higher = more signal.
A short description of assay [12]: modulators of HCV replicon luciferase signal, primary screen, HCV replication inhibitor project, Huh7 cells, luciferase reporter (AID 1109).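 Note: huh7 hepatoma cells harbouring a luciferase neomycin HCV replicon reporter; luciferase luminescence as measure of HCV replicon replication; test concentration not given here.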 The following applies: 48 h, higher = more signal.
Assay [13] concerns the target Left-right determination factor 2 (Homo sapiens) (UniProt O00292). Nature of the assay: LEFTY2 binders on small-molecule microarrays, primary screen, biochemical, small-molecule microarray, 635 nm fluorescence scan (AID 1110). The following applies: LEFTY2 binding, higher = more signal.
Assay [14] addresses Calmodulin-1 (Homo sapiens) (UniProt P0DP23). Nature of the assay: CALM1 binders on microarrays, EGTA buffer, profiling panel, biochemical, small-molecule microarray, Cy5-labelled CALM1 (AID 1111).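 Note: labelled calmodulin applied in Tris saline Tween buffer holding calcium plus EGTA and DTT.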 The following applies: Cy5-CALM1 binding fluorescence, higher = more signal.
Assay [15] shares this target. Nature of the assay: calcium-bound CALM1 binders on microarrays, profiling panel, artefact control for SMM control-protein annotation, biochemical, small-molecule microarray, Cy5-labelled CALM1, plus calcium (AID 1112).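 Note: score merges spot fluorescence with signal to noise from triplicate slides.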 As to conditions: Cy5-CALM1 binding fluorescence, higher = more signal.
Assay [16] can be described thus: small-molecule microarray binders of probe aWnt5a, primary screen, biochemical, biotinylated probe, 635/667 nm fluorescence (AID 1113).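 Note: score merges 667 nm fluorescence intensity with signal-to-noise per printed feature.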 As to conditions: higher = more signal.
A short description of assay [17]: small-molecule microarray binders of probe aShh, primary screen, biochemical, biotinylated probe, 635/667 nm fluorescence (AID 1114).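 Note: probe is biotin-labelled aShh protein from a stem cell growth factor screen; measures binding of labelled protein to compounds printed on the slide; score merges feature fluorescence at 667 nm with signal-to-noise.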 The following applies: higher = more signal.
The nature of assay [18]: small-molecule microarray binders of probe aNog, primary screen, biochemical, biotinylated probe, 635/667 nm fluorescence (AID 1115).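 Note: probe is biotinylated aNog protein used at 0.15 µg/mL for 1 h at 4 C; z-score combines 667 nm fluorescence of each spot with its signal to noise.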 As to conditions: higher = more signal.
For assay [19], the target named is Torsin-1A-interacting protein 1 (Homo sapiens) (UniProt Q5JTV8). The assay is described as follows: LAP1 binders from COS7 cell lysate, primary screen, small-molecule microarray, 635/667 nm fluorescence (AID 1116). As to conditions: COS7-hLAP1 lysate binding, 635 nm fluorescence, higher = more signal.
Sequence of Torsin-1A-interacting protein 1 (Homo sapiens) (Q5JTV8 whole entry, looked up): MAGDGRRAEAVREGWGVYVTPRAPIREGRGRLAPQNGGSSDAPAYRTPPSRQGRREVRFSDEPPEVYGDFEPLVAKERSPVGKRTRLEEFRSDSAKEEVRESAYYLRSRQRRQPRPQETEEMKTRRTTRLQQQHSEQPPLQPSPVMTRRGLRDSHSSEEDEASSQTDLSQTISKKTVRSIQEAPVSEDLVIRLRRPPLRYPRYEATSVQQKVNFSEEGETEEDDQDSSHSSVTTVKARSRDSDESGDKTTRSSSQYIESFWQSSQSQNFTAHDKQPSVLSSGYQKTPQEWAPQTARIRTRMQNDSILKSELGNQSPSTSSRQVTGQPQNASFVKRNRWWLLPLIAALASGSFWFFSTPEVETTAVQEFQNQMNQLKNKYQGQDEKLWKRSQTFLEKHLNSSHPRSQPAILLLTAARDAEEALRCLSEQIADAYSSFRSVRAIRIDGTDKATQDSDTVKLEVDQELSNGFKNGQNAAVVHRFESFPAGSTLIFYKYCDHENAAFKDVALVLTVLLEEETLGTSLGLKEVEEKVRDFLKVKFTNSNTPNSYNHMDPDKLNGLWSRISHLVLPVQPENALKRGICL
The target of assay [20] is Alpha-bungarotoxin (Bungarus multicinctus) (UniProt P60615). Nature of the assay: alpha-bungarotoxin binders on microarray, profiling panel, artefact control for SMM control protein annotation, biochemical, small-molecule microarray, Alexa647 label, 635/667 nm fluorescence (AID 1117). As to conditions: alpha-BTX-A647 binding fluorescence, higher = more signal.
Sequence of Alpha-bungarotoxin (Bungarus multicinctus) (P60615 whole entry, looked up): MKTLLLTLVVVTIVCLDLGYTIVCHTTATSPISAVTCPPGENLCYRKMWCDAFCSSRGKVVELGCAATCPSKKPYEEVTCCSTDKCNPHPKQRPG

Calls of active or inactive are those of the source.

Sequence of Follistatin-related protein 3 (Homo sapiens) (O95633 whole entry, looked up): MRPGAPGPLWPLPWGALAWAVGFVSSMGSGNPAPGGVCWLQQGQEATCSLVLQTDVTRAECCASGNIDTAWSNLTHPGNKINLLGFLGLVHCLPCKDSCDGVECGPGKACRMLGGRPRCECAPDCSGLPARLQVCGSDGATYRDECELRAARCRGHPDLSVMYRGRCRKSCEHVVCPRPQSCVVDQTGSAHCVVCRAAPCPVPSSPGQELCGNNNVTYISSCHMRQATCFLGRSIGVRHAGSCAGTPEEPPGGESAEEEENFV
Sequence of Left-right determination factor 2 (Homo sapiens) (O00292 whole entry, looked up): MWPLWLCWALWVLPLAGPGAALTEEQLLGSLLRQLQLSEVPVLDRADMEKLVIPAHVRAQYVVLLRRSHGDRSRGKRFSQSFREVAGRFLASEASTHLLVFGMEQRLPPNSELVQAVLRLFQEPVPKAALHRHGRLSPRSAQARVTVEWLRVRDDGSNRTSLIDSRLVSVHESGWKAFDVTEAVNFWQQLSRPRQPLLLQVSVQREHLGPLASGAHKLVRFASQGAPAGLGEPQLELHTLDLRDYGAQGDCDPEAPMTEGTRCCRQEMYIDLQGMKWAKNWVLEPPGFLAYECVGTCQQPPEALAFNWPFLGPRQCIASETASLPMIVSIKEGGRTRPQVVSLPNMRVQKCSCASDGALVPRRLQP

Take `CCOC(=O)C[C@H]1[C@H](OC(=O)Cc2ccc3c(c2)OCO3)[C@@H](NC(=O)CC(C)C)c2cc(OCCCO)ccc2N1C(=O)c1ccc2ccccc2n1`: the composite z-score was 1.26 in assay [1]; 0.0956 in assay [2]; -0.252 in assay [3]; 0.891 in [5]; 0.614 in [6]; 0.255 in assay [7]. In addition, the composite z-score in [8] is 1.19; in assay [9], 0.743; in assay [10], 0.242; in assay [11], 1; in assay [13] it was 0.305; in assay [14], 0.42. Also, the composite z-score is -0.717 in assay [15]; -0.0405 in assay [16]; -0.221 in [17]; -0.0208 in assay [18]; 0.633 in assay [19]; 0.185 in assay [20]. Also, the z-score in [4] is -0.881 (inactive); in assay [12], -0.699.

As for `CCCCC(=C=CC[C@@H](O)c1ccccc1OCCO)C[C@@H](O)c1ccccn1`, the composite z-score is 1.55 in assay [1]; -0.124 in assay [2]; -0.167 in [3]; 0.473 in assay [5]; -0.644 in assay [6]; 0.125 in assay [7]. For the same compound, the composite z-score is 0.143 in assay [8]; 0.141 in assay [9]; 0.624 in assay [10]; 0.361 in assay [11]; -0.139 in assay [13]; -0.408 in assay [14]. The composite z-score in assay [15] is -0.669; in assay [16] it was -0.113; in [17], -0.0904; in assay [18] it was -0.108; in assay [19], -0.194; in assay [20], 0.888. Also, the z-score is -0.0777 (inactive) in assay [4] and -1.61 in [12].

As to `C[C@]1(C(=O)NC2CC2)c2ccccc2C(=O)N(Cc2cc(F)cc(C(F)(F)F)c2)[C@H]1c1ccc(CO)cc1`, the composite z-score is 0.938 in assay [1]; -0.554 in [2]; 0.87 in assay [3]; -0.698 in [5]; -1.08 in [6]; -1.16 in [7]. In addition, the composite z-score in [8] was -0.801; in [9], -1.46; in assay [10], -0.672; in assay [11] it was 1.49; in assay [13] it was -1.59; in assay [14], -0.448. Further, the composite z-score was 0.0045 in assay [15]; -0.187 in assay [16]; -0.469 in assay [17]; -0.658 in assay [18]; -0.65 in assay [19]; -0.442 in [20]. For the same compound, the values for the z-score in assay [4] and in assay [12] were -0.224 (inactive) and -0.782, respectively.

Take `O=C1C2C=CC(C(O)C3CC=CCC3)N(Nc3ccc([N+](=O)[O-])cc3)C2C(=O)N1c1ccccc1` (stereo not given): the composite z-score in assay [1] is 0.811; in assay [2], 1.47; in assay [3], 1.03; in [5], 1; in [6] it was 1.1; in assay [7], 0.619. The composite z-score in assay [8] is 1.44; in assay [9] it was 0.386; in assay [10], 1.2; in assay [11], 0.34; in assay [13], 0.485; in assay [14], 1.76. The composite z-score in assay [15] was -0.0685; in assay [16], 0.22; in [17], 0.262; in assay [18], 1.39; in assay [19] it was 1.75; in [20], 1.87. Also, the z-score is 0.809 (inactive) in assay [4] and 0.276 in [12].

Turning to `COc1cc2c(cc1O)C(C)N(Cc1sc3ccccc3c1Cl)CC2` (stereo not given), the composite z-score is -0.0748 in assay [1]; 0.247 in [2]; 0.868 in assay [3]; -1.16 in [5]; -0.306 in assay [6]; -1.27 in assay [7]. In addition, the composite z-score in assay [8] was -0.348; in assay [9], -1.56; in [10], -0.0182; in assay [11] it was -1.91; in [13], -1.41; in assay [14] it was 1.23. Further, the composite z-score in assay [15] is 0.869; in [16], -0.117; in [17], 0.075; in [18], 0.426; in assay [19], -0.216; in assay [20], 0.201. Besides, the z-score was -0.283 (inactive) in assay [4] and -0.728 in assay [12].
